Reference: PubChem BioAssay (NCI)
Compounds without any hit were thinned out: in the full panel of roughly 83,000, 20% have a hit.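 96-well plates, one dose, 48 hours. Percent growth reported; active if below 10.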 Calls of active or inactive are those of the source.

Experiments:
Test in all cases: NCI-60 one-dose screen, 48 h (100 = growth as untreated, 0 = no growth, -100 = all killed)
NCI-H23 lung = settings: 10 µM unless noted
NCI-H322M lung = settings: 10 µM unless noted
HOP-62 NSCLC = settings: 10 µM unless noted
NCI-H522 lung = settings: 10 µM
A549/ATCC NSCLC = settings: 10 µM unless noted
786-0 renal = settings: 10 µM unless noted
COLO 205 colon = settings: 10 µM unless noted
NCI-H460 lung = settings: 10 µM unless noted
HOP-92 NSCLC = settings: 10 µM unless noted
NCI-H226 lung = settings: 10 µM

Measured: growth

COc1ccc(OC2=C(C#N)C(=N)N3c4ccccc4Sc4ccccc4C3N2)cc1 (centres undefined)
inactive: NCI-H23 lung 87.9% | NCI-H322M lung 97.5% | HOP-62 NSCLC 79.9% | NCI-H522 lung 97.8% | A549/ATCC NSCLC 104% | 786-0 renal 105% | COLO 205 colon 103%

Clc1ccc2c(c1)C[C@H]1C[C@@H](c3cccs3)N2O1
inactive: NCI-H23 lung 106% | NCI-H322M lung 99.7% | NCI-H460 lung 104% | HOP-92 NSCLC 69.8% | NCI-H522 lung 102% | A549/ATCC NSCLC 98.2% | 786-0 renal 108% | COLO 205 colon 112%

Clc1ccc(C2=Nc3cccc4cccc(c34)N2)cc1Cl
inactive: NCI-H23 lung 76.9% | NCI-H322M lung 103% | NCI-H460 lung 100% | HOP-92 NSCLC 92.9% | NCI-H522 lung 62% | A549/ATCC NSCLC 99.6% | 786-0 renal 111% | COLO 205 colon 100%

O=C1C(Cl)=C(NCCCN2CCOCC2)C(=O)c2ccccc21
inactive: NCI-H226 lung 107% | NCI-H322M lung 98.5% | HOP-62 NSCLC 120% | NCI-H460 lung 99.2% | HOP-92 NSCLC 106% | NCI-H522 lung 89.9% | A549/ATCC NSCLC 98.8% | 786-0 renal 113% | COLO 205 colon 86.9%

Nc1cc(Br)c(-c2nnc(CCC(=O)c3nc4ccccc4[nH]3)o2)c(Br)c1
inactive: NCI-H23 lung 70.8% | HOP-62 NSCLC 82.2% | NCI-H460 lung 102% | HOP-92 NSCLC 26.3% | NCI-H522 lung 24.6% | A549/ATCC NSCLC 90.7% | 786-0 renal 85.8% | COLO 205 colon 70.6%

CCOc1ccc(-c2cnnn2-c2nonc2-n2cccc2)cc1
active: NCI-H522 lung -55.9% | COLO 205 colon -75.2%
inactive: NCI-H23 lung 17.3% | HOP-62 NSCLC 31.6% | HOP-92 NSCLC 25.4% | A549/ATCC NSCLC 17.2% | 786-0 renal 37.3%

CCOC(=O)c1c(Cl)c2c(n1Cc1ccc(OC)cc1)-c1oncc1CCC2
inactive: NCI-H23 lung 86.5% | NCI-H322M lung 95.2% | HOP-62 NSCLC 98.4% | NCI-H522 lung 95.4% | A549/ATCC NSCLC 86.1% | 786-0 renal 90.4% | COLO 205 colon 93.2%

COc1cc(-c2nc3ccccc3o2)cc(CN2CCN(c3ccccc3)CC2)c1O
inactive: NCI-H23 lung 37.8% | HOP-62 NSCLC 47.1% | NCI-H460 lung 51% | HOP-92 NSCLC 81.8% | NCI-H522 lung 58.4% | A549/ATCC NSCLC 30.2% | 786-0 renal 90.2% | COLO 205 colon 117%

O=C(CCc1nnc2sc(/C=C\c3ccccc3)nn12)c1nc2ccccc2[nH]1
inactive: NCI-H23 lung 73.4% | HOP-62 NSCLC 75.8% | NCI-H460 lung 96.7% | HOP-92 NSCLC 52.9% | NCI-H522 lung 95.1% | A549/ATCC NSCLC 97.5% | 786-0 renal 89.7% | COLO 205 colon 90.7%

Cn1c(=O)c2c(-c3ccccc3F)n(-c3ccc4c(c3)OCO4)cc2n(C)c1=O
inactive: NCI-H23 lung 95.2% | HOP-62 NSCLC 102% | NCI-H460 lung 99.4% | NCI-H522 lung 91.5% | A549/ATCC NSCLC 99.8% | 786-0 renal 102% | COLO 205 colon 106%

CCOC(=O)c1cn2c3c(cc(F)cc3c1=O)C(CC)c1ccccc1C2 (centres undefined)
inactive: NCI-H23 lung 103% | NCI-H322M lung 87.1% | NCI-H460 lung 101% | HOP-92 NSCLC 95.6% | NCI-H522 lung 78.7% | A549/ATCC NSCLC 87.2% | 786-0 renal 93.2% | COLO 205 colon 105%

CCCCc1ccc(NC(=O)C(F)(F)F)cc1
inactive: NCI-H23 lung 106% | HOP-62 NSCLC 102% | NCI-H460 lung 108% | HOP-92 NSCLC 104% | NCI-H522 lung 82% | A549/ATCC NSCLC 102% | 786-0 renal 91.8% | COLO 205 colon 107%

COc1ccc(Cn2c(Br)c3c(c2-c2cc(OC)c(OC)c(OC)c2)CCc2sc(N)nc2-3)cc1
inactive: NCI-H23 lung 38.1% | NCI-H322M lung 46% | HOP-62 NSCLC 41.4% | A549/ATCC NSCLC 19% | 786-0 renal 40.2%
active: NCI-H522 lung -11.4% | COLO 205 colon -10.6%

COc1cc(C(=O)N(C(C)C)C2CCCCC2)cc(OC)c1OC
inactive: NCI-H23 lung 101% | NCI-H322M lung 108% | HOP-62 NSCLC 93.3% | NCI-H522 lung 88.3% | 786-0 renal 121% | COLO 205 colon 105%

COc1ccc(/C=C(\C#N)c2cc3ccccc3n2C)cc1
inactive: NCI-H23 lung 39.4% | NCI-H322M lung 48.3% | HOP-92 NSCLC 76.5% | A549/ATCC NSCLC 27.2% | 786-0 renal 32.9%
active: NCI-H460 lung 6.08% | COLO 205 colon -17.8%

CCOC(=O)C(CC(c1ccccc1)N1CCCCC1)[N+](=O)[O-] (centres undefined)
inactive: NCI-H226 lung 82.9% | NCI-H322M lung 88.5% | HOP-62 NSCLC 86% | NCI-H460 lung 68% | HOP-92 NSCLC 78.4% | NCI-H522 lung 59.4% | A549/ATCC NSCLC 76.4% | 786-0 renal 93.3% | COLO 205 colon 108%

O=c1nc(NO)[nH]c(=O)n1Cc1ccc(F)cc1
inactive: NCI-H23 lung 106% | NCI-H322M lung 98.8% | HOP-62 NSCLC 107% | 786-0 renal 101% | COLO 205 colon 118%

COc1ccc(Nc2[nH]n(C3=Nc4ccccc4Sc4ccccc43)c(=O)c2C#N)cc1
inactive: NCI-H23 lung 28.3% | NCI-H322M lung 89.1% | HOP-62 NSCLC 75.9% | NCI-H522 lung 29.6% | A549/ATCC NSCLC 55.2% | 786-0 renal 64.7% | COLO 205 colon 15.1%

O=c1onc(-c2ccccc2)c2ccccc12
inactive: NCI-H23 lung 104% | HOP-62 NSCLC 117% | NCI-H460 lung 109% | HOP-92 NSCLC 95.4% | NCI-H522 lung 101% | A549/ATCC NSCLC 109% | 786-0 renal 105% | COLO 205 colon 119%

CCCCc1ccc(C(O)(CCN2CC3CCC(CC3)C2)c2ccccc2)cc1 (centres undefined)
inactive: NCI-H23 lung 87.7% | HOP-62 NSCLC 106% | NCI-H460 lung 107% | HOP-92 NSCLC 75.4% | NCI-H522 lung 84.2% | A549/ATCC NSCLC 96.2% | 786-0 renal 85.9% | COLO 205 colon 80.9%

Cc1ccc(C2SCC(=O)N2NC(=O)c2[nH]c3ccc(F)cc3c2-c2ccccc2)cc1 (centres undefined)
inactive: NCI-H23 lung 86.6% | NCI-H322M lung 111% | HOP-62 NSCLC 109% | NCI-H522 lung 67.8% | 786-0 renal 105% | COLO 205 colon 104%

COc1cccc(Nc2nc(NCCO)c3ccccc3n2)c1
inactive: NCI-H23 lung 85.8% | NCI-H322M lung 86.4% | HOP-62 NSCLC 93.1% | NCI-H522 lung 70.8% | A549/ATCC NSCLC 68.3% | 786-0 renal 86% | COLO 205 colon 108%

Cc1cc(NS(=O)(=O)c2ccc(NC(=O)COc3ccc(-c4cc5ccccc5[nH]4)cc3)cc2)no1
inactive: NCI-H23 lung 22.4% | NCI-H522 lung 20.8% | A549/ATCC NSCLC 30.1%
active: HOP-62 NSCLC -11.3% | NCI-H460 lung 9.1% | HOP-92 NSCLC 5.04% | 786-0 renal 2.3% | COLO 205 colon -50.5%

Clc1nc(-c2ccccn2)nc2sc3c(c12)CCCCCC3
inactive: NCI-H23 lung 82.4% | NCI-H322M lung 84.5% | HOP-62 NSCLC 86.6% | A549/ATCC NSCLC 99.8% | 786-0 renal 98.4% | COLO 205 colon 115%

Cc1nc2ccc(Cl)cc2n1C
inactive: NCI-H23 lung 107% | NCI-H322M lung 108% | NCI-H460 lung 109% | HOP-92 NSCLC 105% | NCI-H522 lung 90.2% | A549/ATCC NSCLC 103% | 786-0 renal 101%

O=C(CCc1nnc2sc(-c3ccccc3)nn12)c1nc2ccccc2[nH]1
inactive: NCI-H23 lung 79.7% | HOP-62 NSCLC 100% | NCI-H460 lung 99.8% | HOP-92 NSCLC 49.1% | NCI-H522 lung 91.2% | A549/ATCC NSCLC 99.3% | 786-0 renal 103% | COLO 205 colon 114%

c1ccc2c(c1)oc1cc3c(cc12)nnc1cccn13
inactive: NCI-H226 lung 98.5% | NCI-H322M lung 90.9% | HOP-62 NSCLC 116% | NCI-H460 lung 112% | HOP-92 NSCLC 120% | NCI-H522 lung 96.7% | A549/ATCC NSCLC 97.1% | 786-0 renal 121%

Cc1nn2c(-c3nc4ccc(Cl)cc4[nH]3)c(-c3ccc(F)cc3)nc2s1
inactive: NCI-H23 lung 98.2% | HOP-62 NSCLC 115% | NCI-H460 lung 97.5% | HOP-92 NSCLC 91% | NCI-H522 lung 99.9% | A549/ATCC NSCLC 80.1% | 786-0 renal 93.8% | COLO 205 colon 108%

O=[N+]([O-])c1ccc(C=C2C(Cl)=C(Cl)C(Cl)=C2Cl)cc1
inactive: NCI-H226 lung 62.7% | NCI-H322M lung 121% | HOP-62 NSCLC 78.3% | NCI-H460 lung 90.6% | NCI-H522 lung 46.1% | A549/ATCC NSCLC 92.1% | 786-0 renal 19.8% | COLO 205 colon 54%

COC(=O)c1cc(-c2ccc(C)cc2)n(C(=O)CSc2nc3sc(C(N)=O)c(C)c3c(=O)n2Cc2ccccc2)n1
inactive: NCI-H226 lung 103% | NCI-H322M lung 129% | HOP-62 NSCLC 98.6% | NCI-H460 lung 103% | HOP-92 NSCLC 92.5% | NCI-H522 lung 95% | A549/ATCC NSCLC 107% | 786-0 renal 102% | COLO 205 colon 93.5%

O=C1/C(=C/c2ccc(F)cc2)CN(Cc2cn(CCNc3ccnc4cc(Cl)ccc34)nn2)C/C1=C\c1ccc(F)cc1
active: NCI-H226 lung -62.3% | NCI-H322M lung -0.345% | HOP-62 NSCLC -55.3% | NCI-H460 lung -42.8% | HOP-92 NSCLC -50.5% | NCI-H522 lung -75.4% | A549/ATCC NSCLC -31.3% | 786-0 renal -66.2% | COLO 205 colon -53.4%

Cc1nn(CC(=O)O)c2c1C(=O)CC(C)(C)C2
inactive: NCI-H226 lung 93.6% | NCI-H322M lung 115% | HOP-62 NSCLC 91.1% | NCI-H460 lung 107% | HOP-92 NSCLC 95.5% | NCI-H522 lung 96.7% | A549/ATCC NSCLC 102% | 786-0 renal 89.8% | COLO 205 colon 117%

COC(=O)CCC(=O)c1ccccc1
inactive: NCI-H226 lung 115% | NCI-H322M lung 119% | HOP-62 NSCLC 116% | NCI-H460 lung 106% | NCI-H522 lung 106% | A549/ATCC NSCLC 95.4% | 786-0 renal 94.7% | COLO 205 colon 115%

CC(C)N1CCN(c2ccc(OC[C@H]3CO[C@](Cn4cncn4)(c4ccc(Cl)cc4Cl)O3)cc2)CC1
inactive: NCI-H226 lung 93.6% | NCI-H322M lung 106% | HOP-62 NSCLC 81% | NCI-H460 lung 103% | HOP-92 NSCLC 71.2% | NCI-H522 lung 78% | 786-0 renal 99.2% | COLO 205 colon 62.9%
